# An excerpt weighted towards active compounds, which were near 19% of everything screened.
# HT1080 IDH1KD tx = HT-1080 IDH1 knockdown cell toxicity (counter line); hit rate 2% among 360,000; AID 686971; HT-1080 IDH1 knockdown viability, ATP luminescence, 48 h; Potency, µM (titrated, usually from 46.1 µM), for the others: at the highest dose activity, negative = toxicity, most hits filed as cytotoxic;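 also: potency is read from the fitted curve at half-maximal effect; 0% = DMSO wells and -100% = cell-free medium wells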
#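 Assay cells: HT-1080 with IDH1 knockdown, 750 per well, RPMI/5% FBS. Exposure: 48 h at 37 °C following 2 h pre-incubation. Read: CellTiter-Glo luminescence; fitted concentration-response, curve class assigned.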
# DT40 TDP1 CPT = DT40-hTDP1 cell growth loss with CPT | chicken DT40 Tdp1-/-;hTDP1 cells + 20 nM CPT, ATP luminescence, 48 h | Potency, µM (doses to about 46.2 µM), for inactives: at the top dose activity change, negative = growth inhibition, usual class: inhibitors | hit rate 12% among 420,000; also: potency is read from the fitted curve at half-maximal effect; nearly all actives have a fitted effect of over 55% in size
#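 Chicken DT40 Tdp1-/- cells stably complemented with human TDP1 were seeded at 400 cells/well in medium containing 20 nM camptothecin, exposed to pin-transferred compounds, and grown at 37 °C for at least 48 hr. Viability was read as ATP luminescence.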
# IL-1B inflam inh = inhibitors of inflammasome signaling (IL-1 beta secretion); THP-1 LPS/ATP IL-1B secretion, AlphaLISA, 16 h; active compounds read low; activity change, % at 57.5 µM; hit rate 4.7% among 360,000; AID 743279; in the data active = activity change below about -50%; inconclusive = mostly about -30% to -49%
#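 Secreted IL-1B measured by AlphaLISA bead assay after 16 h compound exposure of THP-1 cells; compounds (final up to 57.5 uM) added 1 h before LPS (250 ng/mL) and ATP (1.25 mM) stimulation; lower signal means less secretion.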
# HT1080NT lethal = kills 2HG-producing HT-1080-NT fibrosarcoma cells | AID 686970 | Potency, µM (series often up to 46.1 µM), inactives show at the top dose activity, negative = less viability, hits mostly cytotoxic | hit rate 1.6% among 360,000 | HT-1080-NT fibrosarcoma viability, CellTiter-Glo ATP luminescence, 48 h;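 also: NT is the 2HG producing partner of a matched IDH1 knockdown line; potency is read from the fitted curve at half-maximal effect; 0% = DMSO-treated cells and -100% = media-only wells without cells; nearly all actives have a fitted effect of over 55% in size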
#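 A 48-hour cytotoxicity screen used HT-1080-NT cells plated 2 hours before compound delivery. ATP-based CellTiter-Glo luminescence measured viability, normalized to DMSO and no-cell controls.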
# TDP1 cell noCPT = qHTS for Inhibitors of human tyrosyl-DNA phosphodiesterase 1 (TDP1): qHTS in cells in absence of CPT; hit rate 15% among 420,000; Potency, µM (titrated, usually from 46.2 µM), for inactives: at the highest dose activity change, negative = growth inhibition, hits mostly inhibitors; DT40 Tdp1-/- hTDP1 cells, no CPT, ATP luminescence, 48 h; AID 686978, 2013; also: potency is read from the fitted curve at half-maximal effect; nearly all actives have a fitted effect of over 55% in size
#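 No-CPT arm: Tdp1-/-;hTDP1 DT40 cells (400/well) plus compounds, incubated ≥48 hr at 37 °C. Readout CellTiter-Glo luminescence.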
# Numbers without * were called inactive; i = inactive; ? = inconclusive; . = not tested or not shown; [ ] = another dose, or the depositor's remark. Unless noted, calls follow the shape of the dose curve; as a rule, active = well fitted curve in the direction sought with a large enough effect; inconclusive = small, poorly fitted or top-dose-only effect, or another doubt; inactive = no such curve, though single readings can be large; an effect the other way counts as inactive or inconclusive. Unless noted, % is scaled to controls: 0 for no effect and ±100 for the full control effect.
SMILES,HT1080 IDH1KD tx,DT40 TDP1 CPT,IL-1B inflam inh,HT1080NT lethal,TDP1 cell noCPT
COc1ccc(CCN=C(N)NS(=O)(=O)c2ccc3ccccc3c2)cc1,-14%,-20%,-7,-16%,-24%
CCCS(=O)(=O)NC(=O)C1(C)CCCN(C(=O)c2cccnc2Oc2ccccc2)C1 (stereo not given),1%,11%,1,15%,-9%
Nc1ncc(-c2nnnn2-c2ccc(Cl)cc2)c(-c2ccc(Cl)cc2)n1,7.3µM*,4.6µM*,40,6.5µM*,5.8µM*
Cc1ccc(C(=O)Nc2ccc3nc(N4CCCCC4)cc(C)c3c2)cc1F,.,?,.,.,23µM*
CCc1ccc(OC(=O)CSc2nnc(-c3ccc(OC)c(OC)c3)o2)cc1,.,-3%,.,.,-1%
COc1cc(OC)c(C(=O)O/N=C(\N)c2ccc(C)cc2)cc1OC,-4%,?,?,-8%,?
CCOC1(OCC)C(c2ccc(Cl)cc2)C(C#N)(C#N)C1(OCC)OCC (stereo not given),?,?,-57*,?,18µM*
CC1CCCN(C(=O)c2ccc3c(=O)n(Cc4ccc5c(c4)OCO5)c(=S)[nH]c3c2)C1 (stereo not given),-23%,16µM*,?,?,23µM*
COc1ccccc1/C=C/C(=O)OCC(=O)N1CCN(S(=O)(=O)c2ccc(C)cc2C)CC1,5%,?,3,10%,?
CCCCCCCCOC(=O)C1=C(C)Nc2nnnn2C1c1cccs1 (stereo not given),?,16µM*,30,?,16µM*
CCCCNc1nc2c(c(=O)n(Cc3ccc(Cl)cc3)c(=O)n2C)n1C,.,21µM*,.,.,16µM*
Cc1cc(-c2ccc(C(C)C)c(S(=O)(=O)N3CCN(c4ccccn4)CC3)c2)on1,-2%,18µM*,18,2%,21µM*
Nc1nc(SCC(=O)Nc2ccc([N+](=O)[O-])cc2)[nH]c(=O)c1NC(=O)c1ccc(Br)cc1,4%,20%,-12,-2%,19%
CC(=O)OC1c2c(ccc3ccc(=O)oc23)OC(C)(C)C1OC(=O)CC(C)C (stereo not given),-4%,23µM*,0,-6%,18µM*
NC(=O)c1ccsc1NC(=O)COC(=O)CCc1ccccc1,-5%,-10%,14,-4%,?
CCOC(=O)C1=C(CSc2nc(-c3ccncc3)ccc2C#N)OC(N)=C(C#N)C1c1cccnc1 (stereo not given),8%,-17%,?,16%,?
COc1cc(NC(=O)c2ccccc2OCc2ccccc2)cc(OC)c1OC,-8%,?,30,-11%,16µM*
O=C1NC[C@H](c2ccccc2)N(CCCCC2CCCCC2)C1=O,23%,?,13,27%,-24%
COc1cc(OC)c2c(-c3cccc(-c4ccc(F)c(Cl)c4)c3)cc(=O)oc2c1,16µM*,?,67,?,23µM*
CCC(Sc1nnc(-c2ccc(OC)c(OC)c2)c(-c2ccc(OC)c(OC)c2)n1)C(=O)NC1CCCC1 (stereo not given),.,16µM*,.,.,?
Cn1cc(Cl)c(C(=O)NC(=S)Nc2sc3c(c2C#N)CCCCC3)n1,19%,?,-4,7%,?
CCc1ccc2c(c1)C1(C(=O)N2)N2CCCC2C(C(=O)c2ccc3ccccc3c2)C12C(=O)Nc1ccccc12 (stereo not given),21µM*,?,-99*,18µM*,?
CCCN1CCC(=O)N([C@H](CSc2ccc(Br)cc2)c2ccccc2)CC1,-1%,?,13,3%,16µM*
Cc1ccc2[nH]c3c(c2c1)CCCC3C(N)=O (stereo not given),-1%,-4%,33,-3%,10%
CN(C)c1cccc(-c2cc(Nc3ccc(C(C)(C)C)cc3)ncn2)c1,-10%,21µM*,0,-7%,?
COc1ccc(OC)c(-c2noc(N3CCN(c4ccc(Cl)cc4)CC3)n2)c1,.,?,.,.,15µM*
O=C(Nc1cccc2ccccc12)OCc1ccccc1,-1%,-24%,-23,-1%,?
CC1Cc2ccccc2N1C(=O)CSc1ncc(-c2ccc(F)cc2)n1C (stereo not given),-3%,?,-77*,0%,?
